FMDV inh – High Throughput Screening for Foot and Mouth Disease Virus Antivirals; AID 1159524, 2015; Potency, µM (doses to about 57.9 µM), actives largely listed as inhibitors; 410,000 compounds, 1.2% hits; FMDV antiviral cell-based qHTS; calls by dose curve; tested in HEK293T cells; note: read-out not given here; nearly all actives have a fitted effect of over 45% in size
Sm TGR block – qHTS Assay for the Inhibitors of Schistosoma Mansoni Peroxiredoxins; purified TGR, DTNB reduction, TNB absorbance 405 nm; AID 485364, 2010; Potency, µM (titrated, usually from 114 µM), actives largely listed as inhibitors; 360,000 compounds, 3% hits; note: nearly all actives have a fitted effect of over 60% in size
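TGR 20 nM + NADPH 100 uM (dispensed conc.), cpd preinc 15 min RT; start with NADPH (500 uM addition) then DTNB (15 mM addition). Kinetic TNB absorbance, 405 nm filter. Four-parameter Hill fit across titration.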
HCMV antiviral – qHTS Assay for inhibitors of the human cytomegalovirus (HCMV); HFF cells, HCMV-luciferase reporter, 72 h; hits give low values; activity change, negative = inhibition, % at 57.5 µM; 410,000 compounds, 4.5% hits; in the data active = activity change below about -60%; inconclusive = no clear call, values can overlap the other calls; inactive = above about -39%
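Inhibition of viral replication was scored as loss of reporter luminescence in HFFs infected with HCMV-luciferase (MOI 1 PFU/cell) for 72 h; compounds tested at 2 doses, normalized to buffer and Salinomycin controls.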
HCV inhibitor – qHTS Assay for Inhibitors of Hepatitis C Virus (HCV); Huh7.5.1 HCVcc-Cre infection, luciferase reporter, 44 h; Potency, µM (series often up to 41.8 µM), most hits filed as inhibitors; 340,000 compounds, 3.4% hits; AID 651820, 2012
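After 44 h co-culture of compound, cells and HCVcc-Cre (~0.5 moi), substrate is added for 15 min at room temperature and luciferase measured over 15 sec. Cells were seeded at 1,000/well and pre-cultured 4 h.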
Vaccinia mCherry – qHTS for Stage-Specific Inhibitors of Vaccinia Orthopoxvirus: mCherry Reporter Primary qHTS | 310,000 compounds, 0.63% hits | Potency, µM (series often up to 36.5 µM), usual class: inhibitors | AID 720579, 2013 | Vaccinia virus mCherry reporter infection, fluorescence; calls by dose curve; tested in A549 cells; note: nearly all actives have a fitted effect of over 35% in size
Vaccinia Venus – qHTS for Stage-Specific Inhibitors of Vaccinia Orthopoxvirus: Venus Reporter Primary qHTS. Potency, µM (highest dose often 36.5 µM), actives largely listed as inhibitors. 330,000 compounds, 0.46% hits. Vaccinia virus Venus reporter expression, fluorescence; calls by dose curve; tested in A549 cells; note: nearly all actives have a fitted effect of over 30% in size
Each line names hits and unclear results; the compound was inactive in the other large screens; ! = not active in a repeat. Rows were chosen to be rich in hits. Some 9.3% of all compounds tested hit in one or more screens of this group. Unless noted, calls come from the whole dose curve; as a rule, active = well fitted curve in the direction sought with a large enough effect; inconclusive = small, poorly fitted or top-dose-only effect, or another doubt; inactive = no such curve, though single readings can be large; an effect the other way counts as inactive or inconclusive.

CN1CCN(C(=O)/C=C/c2ccccc2)CC1	none
CC(=O)N[C@@H](Cc1ccc(OC(F)(F)F)cc1)C(=O)O	none (no result: Vaccinia mCherry, Vaccinia Venus)
CC(C)=CCc1c([C@@H]2CCc3ccc(O)cc3O2)cc2c(c1O)OC(C)(C)C=C2	HCV inhibitor 14µM (no result: Sm TGR block, HCMV antiviral)
O=C(COc1ccc2c3c(c(=O)oc2c1)CCC3)Nc1ccc(CN2CCOCC2)cc1	none (no result: Vaccinia mCherry, Vaccinia Venus)
COc1ccc(Cl)cc1NC(=O)c1c(NCc2ccc(C)o2)sc2c1CCCC2	Sm TGR block 28µM (no result: HCV inhibitor)
CCCn1c(CN2CCN(C(=O)c3ccco3)CC2)nc2cc(S(=O)(=O)N(C)C)ccc21	Sm TGR block 28µM
COc1ccc(NC(=O)Cc2ccc(Cl)cc2)cc1NC(=O)c1ccco1	HCMV antiviral -86, HCV inhibitor 10µM (no result: Vaccinia mCherry, Vaccinia Venus)
C/C(=N\NC(=O)c1c(C)nc2ccccn12)c1ccc(O)cc1O	HCMV antiviral -82, HCV inhibitor 6.3µM, Vaccinia mCherry inconclusive, Vaccinia Venus inconclusive
Cc1cc(N2CCOCC2)nc2ccc(NC(=O)CCC(=O)N3CCN(c4cccc(C(F)(F)F)c4)CC3)cc12	HCV inhibitor 11µM, Vaccinia mCherry inconclusive, Vaccinia Venus inconclusive
O=[N+]([O-])c1ccccc1CNC1CCCCCC1	none
CCOc1ccc(NS(=O)(=O)c2cc(C(=O)N(CC)CC(=O)NCc3cccs3)ccc2C)cc1	HCV inhibitor inconclusive
CCOC(=O)c1c(C)oc2c(F)c(F)c(F)c(F)c2c1=O	FMDV inh 11.2µM, Sm TGR block 31.6µM, HCMV antiviral -103.5, HCV inhibitor 10µM (no result: Vaccinia mCherry)
Cc1ccc(NC(=O)C2Cc3ccccc3CN2C(=O)c2ccco2)cc1S(=O)(=O)N(C)C (stereo unspecified)	Sm TGR block 39.8µM
COc1cc(C(C)=O)ccc1OCC(=O)Nc1cc(S(=O)(=O)N2CCOCC2)ccc1N1CCCC1	none (no result: Sm TGR block, Vaccinia mCherry, Vaccinia Venus)
CN(Cc1ccccc1)C(=O)c1cccc(NC(=O)Cc2ccc(NC(=O)C3CCN(S(=O)(=O)c4cccc([N+](=O)[O-])c4)CC3)cc2)c1	HCV inhibitor 8.9µM (no result: Sm TGR block)
COc1ccccc1C(=O)Nc1nc(-c2ccc(S(=O)(=O)N3CCOCC3)cc2)cs1	FMDV inh 3.2µM, HCMV antiviral -95, HCV inhibitor 3.5µM (no result: Vaccinia mCherry, Vaccinia Venus)
CCOc1ccc(C(=O)Nc2ccc(-c3nc4cc(C)ccc4o3)cc2)cc1	none (no result: HCV inhibitor)
COc1ccccc1CNc1cc(-c2ccccc2)nc2nncn12	Sm TGR block 35µM, HCMV antiviral -87 (no result: HCV inhibitor)
CCOC(=O)N1CCC(NS(=O)(=O)c2ccc(NC(C)=O)c(Cl)c2)CC1	HCV inhibitor 6.3µM
CSc1ccccc1NC(=O)c1cc(-c2ccco2)on1	none
O=C(CCC(=O)c1cccs1)NNC(=O)c1ccccc1O	Sm TGR block 11.2µM
CC1CCN(CC(=O)Nc2ccccc2C(=O)c2ccccc2)CC1	none
Cc1cc(OCc2nc(N)nc(N)c2-c2ccc(Cl)c(Cl)c2)ccc1[N+](=O)[O-]	FMDV inh 25µM, HCMV antiviral -100, HCV inhibitor inconclusive, Vaccinia mCherry 0.89µM, Vaccinia Venus 1µM (no result: Sm TGR block)
NNC(=O)Cn1c(COc2ccc(Cl)cc2)nc2ccccc21	HCV inhibitor 11µM
COc1ccc2nc(C)cc(N/N=C/c3cccc(OC)c3O)c2c1	HCV inhibitor inconclusive, Vaccinia mCherry 1µM, Vaccinia Venus inconclusive
CCCCc1nc(NCCNC(=O)c2ccco2)c(C#N)c2c1CSC(C)(C)C2	FMDV inh inconclusive, HCV inhibitor 11µM (no result: Vaccinia mCherry, Vaccinia Venus)
CCn1c(=O)c(C(=O)Nc2ccc(C)cc2)c(O)c2ccccc21	HCV inhibitor inconclusive
CC(C)(C)OC(=O)NCCc1onc(-c2ccc([N+](=O)[O-])cc2)c1C(=O)O	none (no result: Sm TGR block, HCV inhibitor)
Cc1cc(C)nc(N2CCC(C(=O)NCc3ccco3)CC2)n1	none (no result: Vaccinia mCherry, Vaccinia Venus)
C#CC1(N2CCCCC2)CCCCC1	HCMV antiviral -62 (no result: Sm TGR block, HCV inhibitor)
CC(=O)Nc1nc(NC(=O)C(Cl)(Cl)Cl)n(-c2ccccc2)n1	none
COc1ccc(-n2c(=O)c3c4c(sc3n(Cc3ccccc3Cl)c2=O)CCC4)c(OC)c1	none (no result: HCV inhibitor)
Cc1c(Cl)ccc2c(C(=O)NCCN3CCCCC3)cc(-c3ccccn3)nc12	HCV inhibitor 5.62µM
COc1ccc2nc(Cl)cc(Cl)c2c1	none
NS(=O)(=O)c1ccc(-c2cccc(/C=C3\SC(=O)NC3=O)c2)cc1	HCMV antiviral inconclusive
Cc1nnc(N/N=C/c2cc([N+](=O)[O-])c(N3CCC(C)CC3)cc2N2CCC(C)CC2)n1N	FMDV inh inconclusive, Sm TGR block inconclusive, HCMV antiviral inconclusive, HCV inhibitor 13µM (no result: Vaccinia mCherry, Vaccinia Venus)
Cc1c2cnn(CC(=O)NCc3ccc(Cl)cc3)c(=O)c2c(C)n1Cc1ccc(F)cc1	none (no result: HCV inhibitor)
CCCOc1ccc(N2C(=O)CC(NNC(=O)c3ccc(COc4ccccc4)o3)C2=O)cc1 (stereo unspecified)	Sm TGR block inconclusive
COc1cc(NC(=O)c2ccccc2Cl)ccc1NC(=O)c1ccco1	Vaccinia mCherry 14µM, Vaccinia Venus inconclusive
Cc1ccc(-n2c(SCC(=O)N3CC(=O)Nc4ccccc43)nc3ccccc3c2=O)cc1	HCMV antiviral -68, Vaccinia Venus inconclusive
O=C(CSc1nc2ccccc2c(=O)n1Cc1ccco1)c1ccccc1	HCMV antiviral -69, HCV inhibitor inconclusive
COc1ccccc1C(=O)N1CCC(c2noc(-c3ccc(S(=O)(=O)N4CCCC4)cc3)n2)CC1	FMDV inh inconclusive, HCMV antiviral -84 (no result: HCV inhibitor)
COc1ccc(-c2nc(C#N)c(NCCc3ccccc3)o2)cc1OC	HCV inhibitor inconclusive
C#CCOCCOCCOCCNc1nc(N2CCN(C(=O)CCCCCCCCCCNC(=O)[C@H](CCCCN)n3cc(CCCC(=O)O)nn3)CC2)nc(N2CCN(C(=O)CCCCCCCCCCNC(=O)[C@H](CCCN=C(N)N)n3cc(C[C@@H](C)CC)nn3)CC2)n1	FMDV inh inconclusive, HCV inhibitor inconclusive, Vaccinia mCherry inconclusive, Vaccinia Venus 11µM (no result: HCMV antiviral)
COc1ccc(CCNC(=O)c2c(O)nc3ccccn3c2=O)cc1OC	none (no result: HCV inhibitor)
CCN(CC)CCn1c2c(c(SCC(=O)Nc3cc(C)ccc3C)nc1=O)CCC2	none
Cc1nn(-c2ccccc2)c(C)c1NC(=O)COc1ccc2ccccc2c1	FMDV inh inconclusive, HCMV antiviral inconclusive, HCV inhibitor inconclusive (no result: Vaccinia mCherry, Vaccinia Venus)
O=C(O)C1CCCN(C(=O)/C=C/c2ccccc2)CC1 (stereo unspecified)	none (no result: Sm TGR block, HCV inhibitor)
